# Shown are actives, neighbours in structure and some others; about 7.9% of the full set was active somewhere.
# Marburg entry inh – qHTS for inhibitors of binding or entry into cells for Marburg Virus. actives 1.8% (n = 300,000). Marburg virus pseudotyped entry inhibition, cell reporter. Potency, µM (highest dose often 37.8 µM), hits mostly inhibitors; calls by dose curve; tested in HEK293 cells
# HCMV inh – qHTS Assay for inhibitors of the human cytomegalovirus (HCMV); AID 1259415, 2018; HFF cells, HCMV-luciferase reporter, 72 h; active compounds read low; actives 4.5% (n = 410,000); activity change, negative = inhibition, % at 57.5 µM; in the data active = activity change below about -60%; inconclusive = no clear call, values can overlap the other calls; inactive = above about -39%
#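 Steps: HFFs plated, 16 h 37C; compounds added; HCMV-luciferase added to MOI 1 PFU/cell; 72 h 37C; OneGlo reagent, 5 min room temperature; luminescence read, normalized to controls.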
# FMDV inh – High Throughput Screening for Foot and Mouth Disease Virus Antivirals. actives 1.2% (n = 410,000). Potency, µM (doses to about 57.9 µM), actives largely listed as inhibitors. FMDV antiviral cell-based qHTS. AID 1159524, 2015; calls by dose curve; tested in HEK293T cells; note: read-out not given here; nearly all actives have a fitted effect of over 45% in size
# Lassa entry inh – qHTS for Inhibitors of binding or entry into cells for Lassa Virus; Lassa virus pseudotype entry inhibition, cell reporter; Potency, µM (highest dose often 37.9 µM), hits mostly inhibitors; actives 1.2% (n = 300,000); AID 540256, 2011; calls by dose curve; tested in HEK293 cells; note: nearly all actives have a fitted effect of over 50% in size
# HCV inh – qHTS Assay for Inhibitors of Hepatitis C Virus (HCV) | Huh7.5.1 HCVcc-Cre infection, luciferase reporter, 44 h | Potency, µM (highest dose often 41.8 µM), actives largely listed as inhibitors | actives 3.4% (n = 340,000) | AID 651820, 2012; active = well fitted inhibition curve with a large enough effect; inconclusive = small, poorly fitted or top-dose-only effect, or another doubt; inactive = no such curve, though single readings can be large or run the other way
#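 Luciferase read-out (15 sec integration) after a 15 min room-temperature substrate step quantifies HCVcc-Cre infection. Cells, 1,000 per well, had compound added 4 h post-plating, then virus at ~0.5 moi, and were cultured 44 h.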
# Hits are given with their value; n = inactive; u = inconclusive; x = no result given; ! = not active in a repeat.
SMILES,Marburg entry inh,HCMV inh,FMDV inh,Lassa entry inh,HCV inh
COCCOC(=O)c1c(C)oc2c1cc(NS(=O)(=O)c1ccc(Cl)c(C)c1)c1ccccc12,u,n,n,u,x
Cc1cc(-c2ccnc(-n3ncc(C(=O)N4CCCCC4c4cccnc4)c3C3CC3)n2)c(C)s1 (stereo not drawn),x,x,n,x,x
O=C(CCCN1C(=O)/C(=C/c2cccs2)SC1=S)Nc1cccc(O)c1,u,-100,n,u,u
CC(C)CC(=O)N1CCN(S(=O)(=O)c2ccccc2)CC1,n,n,u,n,n
O=C(COC(=O)c1ccc(Cl)c([N+](=O)[O-])c1)NC1CCCC1,x,n,n,x,n
COc1cc(/C=C2\SC(=S)N(CCC(=O)Nc3ccccc3)C2=O)cc(OC)c1OC,u,n,n,n,n
O=C(Nc1nccs1)C1CC(=O)N(CCc2ccc(F)cc2)C1 (stereo not drawn),n,-62,n,n,n
Cc1cc2nc(-c3ccccc3)c(-c3c(F)cc(F)cc3F)nc2cc1C,x,n,x,x,x
CC(C)(C)c1ccc(C(=O)N2CCN(C(=O)C3CCCCC3)CC2)cc1,n,-76.7,u,u,n
Cc1cc([N+](=O)[O-])cnc1Sc1nccn1C,n,n,n,n,n
COc1cc(S(=O)(=O)NCc2ccncc2)c(OC)cc1Cl,n,-79,n,n,u
COC(=O)C1=CN(C(C)C)C=C(C(=O)OC)C1c1cc(Br)c(OC)c(OC)c1,u,n,u,4.1µM,n
CC1(C)CC(=O)C(C=NCC2CCN(C(=O)Cc3ccccc3)CC2)=C(O)C1,n,n,n,n,n
Cc1nnnn1/C(=C\c1ccccc1)C(=O)OCC(=O)Nc1ccc(Cl)cc1F,u,-95.3,28.2µM,20µM,u
O=C(COc1ccc(F)cc1)Nc1cc(Cl)ccc1-n1cncn1,n,n,n,n,u
CN1C(=O)C(CC(=O)NCCc2ccccc2)N(NC(=O)c2ccc(Cl)cc2)C1=S (stereo not drawn),x,-74,n,x,n
COC(=O)[C@H](c1ccccc1)N1CCCCCC1,n,x,x,x,x
COc1ccc2cc(C(=O)NCc3ccccc3CN3CCCC3)ccc2c1,x,n,n,x,7.1µM
COc1cc(/C=C2\C[C@H]3[C@@H]4CC=C5C[C@@H](N6CCCC6)CC[C@]5(C)[C@H]4CC[C@]3(C)[C@H]2O)cc(OC)c1OC,10µM,n,n,n,7.08µM
CCCCn1c(SCC(=O)N2CCC(C)CC2)nc2ccsc2c1=O,8.2µM,u,u,n,n
NC(=O)C1(N2CCCCC2)CCN(C2CC(=O)N(Cc3cccs3)C2=O)CC1 (stereo not drawn),n,n,n,n,n
CCCCCCCCCCOC(=O)Cn1c(COc2ccccc2OC)[n+](C)c2ccccc21,2.51µM,u,u,u,14.1µM
COc1cc2c(cc1OC)[C@@H]1N(C)c3ccccc3[C@@]13CCN[C@H]3C2,x,n,x,x,x
COCc1ccc(C(=O)NC2CCCc3c2cnn3-c2cc(C)cc(C)c2)s1 (stereo not drawn),x,u,n,x,13µM
CCOC(=O)c1cccc(-n2c(C)cc(C=O)c2C)c1,u,n,u,u,n
SMILES,Marburg entry inh,HCMV inh,FMDV inh,Lassa entry inh,HCV inh
COC(=O)/C=C/c1cccc(N(Cc2ccc(-c3ccc(N(C)C)cc3)cc2)C(=O)C2CCCCC2)c1,x,x,n,x,x
O=C(c1ccccn1)N1CCN(S(=O)(=O)c2ccccc2)CC1,n,-94.2,n,n,n
CC(=O)O[C@H]1[C@H]2O[C@]23[C@@H]2CC[C@]4(O)C[C@@H](O)CC[C@]4(C)C2CC[C@]3(C)[C@H]1c1ccc(=O)oc1 (stereo partly drawn),x,x,u,x,3.16µM
COc1ccccc1N(CC(=O)Nc1c(C)cccc1C)S(C)(=O)=O,n,n,x,n,n
Cc1cccc(C)c1NC(=O)CSc1nc(-c2cccs2)cc(C(F)(F)F)n1,n,u,n,n,x
CCc1nc(CN2CCOc3ccc(C(O)C4CCCCC4)cc3C2)c(C)[nH]1 (stereo not drawn),x,x,n,x,x
O=C(Nc1cccc(-c2cn3ccsc3n2)c1)c1ccccc1,n,n,n,n,25.1µM
O=C(c1ccc(N2CCN(C3CC(=O)N(Cc4cccs4)C3=O)CC2)cc1)c1cccnc1 (stereo not drawn),u,n,u,u,12.6µM
COc1ccc(NC(=O)c2cnc[nH]2)cc1,u,n,n,n,x
Cc1ccc(-n2c(-c3cccs3)nc3nc4ccccc4nc32)cc1,x,-63.0,x,x,n
CC[N+](C)(CC)CCC/C(=N/O)C(O)(c1ccccc1)c1ccccc1,n,-65.5,n,n,n
O=C(CSc1nc(-c2cccs2)cc(C(F)(F)F)n1)Nc1cc(OCC(F)(F)F)cc([N+](=O)[O-])c1,7.1µM,u,u,u,u
CN(Cc1ccccc1)C(=O)Nc1ccc2c(c1)N(C)C(=O)c1ccccc1S2,10µM,n,n,u,x
CN(C)C(=O)CCc1ccc2c3c([nH]c2c1)[C@]1(C)[C@@H](C(=O)N2CCCCC2)C[C@H](CC(=O)NCc2cccc(C(F)(F)F)c2)C(=O)N1CC3,x,n,n,x,u
O=C1NC2c3c(I)sc(I)c3C(=O)C2O1 (stereo not drawn),u,n,39.8µM,12.6µM,u
COc1ccc(C(=O)C(=O)N2CCN(c3ccccc3F)CC2)cc1,x,-68.1,n,x,x
O=C(NCc1ccccc1CN1CCCC1)c1cccc(S(=O)(=O)N2CCCC2)c1,x,n,n,x,u
COc1ccc(-c2cn3c(C)c(C(=O)N4CCCc5ccccc54)sc3n2)cc1,x,u,u,x,11.2µM
O=[N+]([O-])c1ccc2c(c1)C(=Nc1ccccc1)c1ccccc1-2,u,-92.3,n,u,n
NC(=O)CSc1ncc2c(n1)-c1ccccc1N(Cc1cccc(F)c1)S2(=O)=O,x,n,n,n,x
COc1ncccc1C(=O)NC1CCCc2c1cnn2-c1cc(C)cc(C)c1 (stereo not drawn),u,-61,n,n,n
O=C(CCCN1C(=O)/C(=C/c2ccccc2)SC1=S)Nc1cccc(O)c1,x,-97,n,x,u
CN(C(=O)COC(=O)CSc1ccc(C(N)=O)cc1[N+](=O)[O-])C1CCCCC1,n,n,n,n,n
COc1cc(CCCN2CCNC[C@H]2Cc2ccc(O)cc2)cc(OC)c1OC,x,n,n,x,n
CN(C)C(CNC(=O)c1ccc(Cl)c(S(=O)(=O)N2CCCCCC2)c1)c1ccccc1 (stereo not drawn),x,n,u,x,6.3µM
SMILES,Marburg entry inh,HCMV inh,FMDV inh,Lassa entry inh,HCV inh
O=C(CSc1ncc(-c2ccccc2)[nH]1)Nc1cccc(Br)c1,n,-66,n,n,x
COc1ccc(CNC(=O)Nc2ccc3c(c2)N(C)C(=O)c2ccccc2S3)cc1OC,n,u,u,n,x
CC(=O)N1CCN(Cc2ccc(Cl)nc2)CC1,n,-78.2,n,n,n
O=c1[nH]c2ccccc2n1C1CCN(C(CCc2ccccc2)c2nnnn2Cc2ccccc2)CC1 (stereo not drawn),x,-103.0,35.5µM,x,x
CCOC(=O)/C(=C/C=C1\Sc2cc(C)c(C)cc2N1CC)C(C)=O,u,-69.5,u,u,11.2µM
O=C(NCc1ccccc1CN1CCCC1)c1ccc(S(=O)(=O)Nc2ccccc2F)cc1,x,-75,n,x,x
O=C(Nc1ccc(-c2cn3ccccc3n2)cc1)c1cccs1,14.6µM,n,n,u,u
O=C(Nc1ccc2c(c1)N(C1CCCC1)C(=O)c1ccccc1S2)c1ccc(F)cc1,x,u,n,u,x
CC(C)CC(=O)N1CCN(S(=O)(=O)c2ccc(C3CCCCC3)cc2)CC1,x,n,u,x,11.2µM

# Screening data (PubChem)
